# Experimental data taken from the supplement of paper PMC3842684.
# Key:
# [1] = tested on: P. falciparum NF54-pfs16-GFP early (I-III) stage gametocytes; assay: relative % inhibition of viable gametocyte number; higher = more gametocytocidal; conditions: stage: early (I-III) gametocyte, incubation 72 h
# Method in brief: (§1)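 Viable gametocytes were counted by confocal imaging as elongated GFP objects carrying MitoTracker Red signal above a cut-off, after 72 h of compound exposure (5 or 0.5 µM) at 37°C in 5% CO2 and 5% O2 and overnight staining. The NF54 pfs16-GFP gametocytes had been magnet-isolated at early (I/IIa, day 2) or late (day 8) stage and plated at 10% parasitaemia, 0.1% haematocrit in 384-well poly-D-lysine imaging plates. Relative inhibition was normalised to vehicle and positive-control wells within each plate.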
# [2] = tested on: P. falciparum NF54-pfs16-GFP late (IV-V) stage gametocytes; assay: as above; conditions: stage: late (IV-V) gametocyte, incubation 72 h
# Method in brief: as §1
Compound,relative % inhibition ([1]; 0.5 µM) [%],relative % inhibition ([1]; 5 µM) [%],relative % inhibition ([2]; 0.5 µM) [%],relative % inhibition ([2]; 5 µM) [%]
Cc1ccc(Cl)cc1N1CCN(CCCNC(=O)C2CCN(c3nc4ccccc4[nH]3)CC2)CC1,20,66,28.3,-3.06
CC(C)(C)c1ccc(C(=O)Nc2c3c(nn2-c2cccc(Cl)c2)CSC3)cc1,-12.5,10.5,-5.32,8.85
CCOc1ccc(N2C(N)=NC(N)=NC2(C)C)cc1,3.66,-20.1,-17.5,-10.7
CC(Oc1ccc(NC(=O)c2cccs2)cc1)C(=O)c1ccc(Cl)cc1 (configuration not stated),10.9,23,16.4,52.1
OCCNc1nc(Nc2ccc(Cl)c(Cl)c2)nc2ccccc12,-6.33,-11,53.9,52.3
O=C(Nc1ccc(Br)cc1)Nc1cccc(Cl)c1,20,26.8,-8.75,-6.59
CCCCc1c(CCC)c(=N)c2ccccc2n1C,16.2,-5.38,18.3,-17.8
O=C(Nc1cccc(C2=NCCN2)c1)Nc1cccc(C2=NCCN2)c1,9.97,6.29,10.7,-30.3
O=C(NC1CCCC1)c1ccc(N2CCC(NCc3cccc(C(F)(F)F)c3)CC2)cc1,2.61,22.8,6.99,44.5
COC(=O)c1ccc(C2C3=C(O)CC(c4ccc(F)cc4)CC3=Nc3ccccc3N2C(=O)c2ccccc2)cc1 (configuration not stated),26.9,103,88.6,98.4
C=CCc1c(C)nc2ccccc2c1O,5.51,13.3,36.3,53.7
COc1ccc(CNC(=O)c2cc3c(=O)n4ccccc4nc3n(CCc3ccccc3)c2=N)cc1,2.74,56.6,-16.6,-9.45
CCOC(=O)c1cnc2c(C)cccc2c1Nc1ccc(C(C)=O)cc1,-9.17,7.93,7.91,-0.973
Cc1cccc(N2C(=O)C3C(C2=O)C2(c4ccccc4)C(=O)C3(c3ccccc3)C(c3ccc4c(c3)OCO4)=C2c2ccc3c(c2)OCO3)c1 (configuration not stated),56.2,66.1,24.7,10.9
O=C(NC(c1ccccc1)c1ccc2cccnc2c1O)c1ccccc1 (configuration not stated),31.4,95.3,35.8,86.9
CCCOCc1cc(CN2CCN(c3cccc(Cl)c3)CC2)c(O)c2ncccc12,14,91.3,-7.95,102
COc1cc(C(=O)Nc2ccc(-c3nc4ccccc4[nH]3)cc2)cc(OC)c1OC,22.1,42.1,20.5,9.54
CCOC(=O)c1cnc2ccc(OC)cc2c1NCc1ccccc1,26.4,17.1,10.1,2.07
Clc1ccc2[nH]c3c(NCCCN4CCOCC4)ncnc3c2c1,61.4,97.5,12.4,17.7
COc1cc2cc(C(=O)Nc3ccccc3)c(N)nc2cc1OC,16.8,99,3.1,-13.4
CCCCCCC(O)(c1ccc(F)cc1)C(CN1CCOCC1)c1ccccc1 (configuration not stated),-0.0307,47.2,8.28,33.1
CC(C)CCNCC(O)Cn1c2ccccc2c2ccccc21 (configuration not stated),23.7,102,19,82.9
COc1ccc(N2CCN(C(CNC(=O)C3CCCCC3)c3ccc4c(c3)OCO4)CC2)cc1 (configuration not stated),22.8,8.98,35.1,50.7
CC(NCc1ccccc1)c1cc(Cl)ccc1O (configuration not stated),15.7,89.5,15.3,53.3
O=C(Nc1ccc(-c2nc3ccccc3[nH]2)cc1)c1ccc(Cl)c(Cl)c1,14.9,-3.57,0.0958,-12

Compound,relative % inhibition ([1]; 0.5 µM) [%],relative % inhibition ([1]; 5 µM) [%],relative % inhibition ([2]; 0.5 µM) [%],relative % inhibition ([2]; 5 µM) [%]
CCOC(=O)c1cnc2ccc(OC)cc2c1Nc1ccc(N2CCN(C)CC2)cc1,53,24.4,11.9,19.4
CCOc1cc2c(cc1OCC)C(c1cc(Cl)ccc1O)NCC2 (configuration not stated),13,102,19,26.7
COCCn1c(C)nc2ccccc2c1=O,9.29,10.1,43.2,16.8
CC1CC(C)CN(C(=O)c2ccc(Cl)cc2Cl)C1 (configuration not stated),-0.883,-4.96,1.4,3.37
Nc1ccc(-c2nc3cc(Oc4ccc(Oc5ccc6[nH]c(-c7ccc(N)cc7)nc6c5)cc4)ccc3[nH]2)cc1,13.7,98,13.4,32.9
OC1=C2C(=Nc3ccccc3SC2c2ccc(Br)cc2)c2ccccc21 (configuration not stated),3.13,35.9,71.4,73
O=C(NC1CCN(Cc2ccccc2)CC1)c1cc(C(=O)NC2CCN(Cc3ccccc3)CC2)cc(C(=O)NC2CCN(Cc3ccccc3)CC2)c1,20.3,82,0.475,31.9
Cc1ccc2c(C)nc(Nc3nc(C)cc(-c4ccccc4)n3)nc2c1,38,88.6,111,113
CCOc1ccc2nc(C)cc(Nc3ccc(Br)cc3)c2c1,38.4,58.5,14.7,57.1
COc1cc(OC)cc(N2C(=O)N(Cc3ccc(C(C)(C)C)cc3)c3ccccc3S2(=O)=O)c1,10,6.11,4.34,35.7
CC(C)(C)c1ccc(C2CC3=Nc4ccccc4N(C(=O)c4ccccc4Cl)C(c4ccc(F)cc4)C3=C(O)C2)cc1 (configuration not stated),20,80.4,60.8,89.9
CCc1ccc(Nc2cc(C)nc3nc(C)nn23)cc1,-3.8,-31,4.51,16.9
CCCCCCn1c(=N)n(CC(O)COc2cccc(C)c2)c2ccccc21 (configuration not stated),23,52,-12.2,103
Oc1c2c(nc3cc(-c4ccccc4)nn13)CCCC2,3.76,-0.467,-4.66,57.1
O=C(Nc1ccccc1O)c1ccc(Oc2cccc(C(=O)Nc3ccccc3O)c2)cc1,20.5,50.6,14.1,8.35
Cc1ccc(NC(=O)Nc2cccc(Cl)c2)cc1F,11,28.9,-16,21.8
CCC(O)c1ccc(Br)cc1NC(=O)c1cccc(Cl)c1 (configuration not stated),3.28,93.3,12,28.6
FC(F)(F)c1cccc(CNC2CCN(CCc3ccccc3)CC2)c1,-2.89,82.2,1.32,-17.4
CCc1ccc(CNCC(O)c2ccccc2)cc1 (configuration not stated),9.08,44.3,3.65,11.4
O=C(NNc1cc(N2CCCC2)nc(N2CCCC2)n1)c1ccccc1,-9.28,-5.49,10.9,16.3
COc1cccc(Cn2c(Oc3ccccc3)nc3c2c(=O)n(C)c(=O)n3C)c1,1.22,-14,6.35,9.52
O=C1c2ccc3c4c(ccc(c24)C(=O)N1CCCCO)C(=O)N(CCCCO)C3=O,-9.07,4.23,5.48,4.35
O=C(O)C1Cc2c([nH]c3ccccc23)C(c2ccc(Cl)cc2Cl)N1 (configuration not stated),-10.4,-20.9,6.2,1.16
Cc1ccc(CN2CCC(C(=O)Nc3ccc(-c4cc5ccccc5[nH]4)cc3)CC2)o1,9.97,90.5,3.47,-13.5
CCN(CC)c1cc(C)c2cc(NC(=O)c3cccc(OC)c3)ccc2n1,15.1,16.1,-0.167,86.7

Compound,relative % inhibition ([1]; 0.5 µM) [%],relative % inhibition ([1]; 5 µM) [%],relative % inhibition ([2]; 0.5 µM) [%],relative % inhibition ([2]; 5 µM) [%]
CN1c2ccccc2N(C)C1c1ccc2c(c1)OCO2,0.225,-13.6,28.6,-1.98
O=C1c2ccccc2-c2nnc(-c3ccc(Br)cc3)cc21,16.6,10,75.4,88.5
CN(C)c1ccc(N2C(N)=NC(N)=NC2(C)C)cc1,-7.59,-3.16,20.3,-8.27
Brc1ccc(Nc2nc3ccccc3nc2Nc2ccc(Br)cc2)cc1,38.5,103,55.2,102
CCn1nc(-c2ccc(C(=O)OC)cc2)nc2c(=O)n(C)c(=O)nc1-2,18.4,36.1,68,76.7
CCN(CC)CCNc1ccnc2cc(Cl)ccc12,-1.61,100,18.2,14.7
Cc1ccc(C(=O)c2oc3ccc4c(C)cc(=O)oc4c3c2C)cc1,8.47,-0.0271,0.817,12
COc1ccc(-c2cc(=O)oc3c4c(ccc23)OCN(Cc2ccc(F)cc2)C4)cc1,-4.17,73.2,25.1,34.8
CC1CCN(Cc2ccc(NC(=O)c3cc4ccc5cccnc5c4[nH]3)cc2)CC1,19.6,94,0.926,12
COCCNCC(O)Cn1c2ccc(Cl)cc2c2cc(Cl)ccc21 (configuration not stated),5.62,62.7,52.3,96.1
COc1ccc2nc(C)cc(Nc3ccccc3O)c2c1,6.33,20.9,-7.14,18.4
CCCCCn1c(=N)n(CC(O)COc2cccc(C)c2)c2ccccc21 (configuration not stated),37.7,74.5,-3.63,56
CCOc1cc(Cl)c(C(C)NC(=O)c2ccccc2)cc1OCC (configuration not stated),15.1,34.5,8.2,38.7
COc1ccc(-c2cc3c(SCC(=O)Nc4cc(C(F)(F)F)ccc4Cl)nccn3n2)cc1,14.5,-14.1,-14.3,3.88
CCN(CC)CCCNc1ccnc2cc3ccccc3cc12,11,-7.44,-7.72,-8.3
CCOc1c(Br)cc(C2C(C(=O)OC)=CN(C)C=C2C(=O)OC)cc1OC,17.4,88.4,-1.2,68.1
CCCN(CCC)CCCNC(=O)c1cc2c(-c3ccc(OC)c(OC)c3)nn(C)c2s1,29.6,43.5,18.3,-7.44
COc1ccc(CNC2CCN(c3ccc(NC(=O)c4cccc(Cl)c4)cc3)CC2)cc1OC,-12.4,79,-4.13,-22
COc1nc(Nc2ccc(C(C)C)cc2)nc(OC)n1,24.9,0.105,-0.358,-10.9
Cc1cc(Nc2ccc3ccccc3c2)n2ncnc2n1,-10.4,3.61,1.55,8.91
CC(C)(C)CC(C)(C)NCC(O)COc1ccc2c(c1)CCC2 (configuration not stated),-11.4,78.8,17.6,20.4
Cc1cc(=O)oc2c1ccc1oc(C(=O)c3ccccc3)c(C)c12,8.22,5.4,17.2,-4.53
c1ccc(CNc2nc(Nc3ccccc3)nc3ccccc23)cc1,65.9,97,57.9,86.1
